Source: PubChem BioAssay (several laboratories)
Hits are enriched below; roughly 4% of the tested compounds scored in any of these assays.
Mtb bLac sens = beta-lactam sensitization of Mtb H37Rv. AID 434955. M. tuberculosis H37Rv growth with meropenem, percent inhibition. hit rate 0.27% among 330,000. inhibition, % at 25 µM; call rule not given here;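 further: growth measured after seven days incubation then overnight dye step; 0% = bacteria only wells and 100% = bacteria with antibiotic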
RecA intein inh = blocks M. tuberculosis RecA intein splicing | P9WHJ3 | cell-free RecA intein splicing, fluorescence | inhibition, % (test concentration not listed) | hit rate 0.75% among 290,000; in the data active means inhibition above about 30%;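 further: 0% = vehicle wells and 100% = reference inhibitor control wells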
GDH-TPI inh = GDH-TPI coupled enzyme inhibition counter-screen; AID 588335; hit rate 1.2% among 360,000; GDH-TPI coupled enzyme counterscreen, NADH absorbance; inhibition, % at 4.8 µM; in the data active means inhibition above about 30%;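 further: 0% = DMSO wells and 100% = wells lacking the enzyme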
UGM FP inh = inhibitors of M. tuberculosis UDP-galactopyranose mutase; inhibition, % at 10 µM; P9WIQ1; purified UGM, fluorescence polarization probe displacement; hit rate 0.06% among 320,000; in the data active means inhibition above about 10%, passing the limit was not always enough
Target sequence (P9WIQ1 whole entry, looked up): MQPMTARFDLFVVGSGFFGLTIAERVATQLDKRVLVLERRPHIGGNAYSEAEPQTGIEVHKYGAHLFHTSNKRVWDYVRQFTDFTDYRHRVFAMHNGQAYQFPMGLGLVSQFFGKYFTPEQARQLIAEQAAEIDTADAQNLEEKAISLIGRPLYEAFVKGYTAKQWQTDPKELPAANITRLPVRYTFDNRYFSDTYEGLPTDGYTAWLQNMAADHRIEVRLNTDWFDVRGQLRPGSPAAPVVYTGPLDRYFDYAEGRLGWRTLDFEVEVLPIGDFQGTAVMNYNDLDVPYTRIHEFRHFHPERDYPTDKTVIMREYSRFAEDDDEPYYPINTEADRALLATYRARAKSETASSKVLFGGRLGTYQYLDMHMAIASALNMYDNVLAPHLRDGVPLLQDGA
Rv3671c inh = inhibits the M. tuberculosis serine protease Rv3671c. inhibition, % at 5.96 µM. hit rate 0.048% among 320,000. AID 2606; in the data active means inhibition above about 38%;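 further: extracellular domain of Rv3671c used as enzyme; 0% = enzyme with DMSO and 100% = no enzyme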
Mtb FBA inh = Mtb fructose-bisphosphate aldolase inhibition; AID 588726; hit rate 2.3% among 360,000; purified M. tuberculosis FBA, fluorescence read-out; inhibition, % at 1 µM; in the data active means inhibition above about 27%;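 further: 0% = vehicle and 100% = reference inhibitor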
The depositor's hits bear a star.

Results for COc1ccccc1/C=N/N1C(=O)c2cccc3cccc(c23)C1=O ?
Mtb bLac sens: -0.1; RecA intein inh: -1.5; GDH-TPI inh: 34.1*; UGM FP inh: 2.0; Rv3671c inh: 2.6; Mtb FBA inh: 2.6

Results for CCO/C=C1\C(=O)N(c2ccccc2)C(=O)c2ccccc21 ?
Mtb bLac sens: 2.4; GDH-TPI inh: -6.2; UGM FP inh: -2.6; Rv3671c inh: -6.9; Mtb FBA inh: 15.4

How did COc1ccc2c(C)c(Cl)c(=O)oc2c1 do in these assays?
Mtb bLac sens: -7.0; RecA intein inh: -8.6; GDH-TPI inh: 15.9; UGM FP inh: 0.8; Rv3671c inh: 4.9; Mtb FBA inh: 152.6*

How did Cc1ccc(NC(=O)NNS(=O)(=O)c2ccc(Br)cc2)cc1 do in these assays?
Mtb bLac sens: 0.6; RecA intein inh: -2.0; GDH-TPI inh: 0.8; UGM FP inh: 3.4; Rv3671c inh: -12.1; Mtb FBA inh: 3.2

What do the screens show for `COc1ccccc1C(=O)N1CCN(Cc2ccc3c(c2)OCO3)CC1`?
Mtb bLac sens: -8.3; RecA intein inh: -1.3; GDH-TPI inh: 10.7; UGM FP inh: 0.6; Rv3671c inh: -0.6; Mtb FBA inh: -0.5

How did COCCN1C=C(C(=O)OC)C(c2ccc(Cl)cc2)C(C(=O)OC)=C1 do in these assays?
Mtb bLac sens: -7.7; RecA intein inh: -49.8; GDH-TPI inh: 9.2; UGM FP inh: -1.9; Rv3671c inh: 6.5; Mtb FBA inh: active

How did O=c1[nH]cnc2c1nnn2Cc1ccccc1 do in these assays?
Mtb bLac sens: 2.7; RecA intein inh: 1.3; GDH-TPI inh: -0.9; UGM FP inh: -1.4; Rv3671c inh: 0.7; Mtb FBA inh: 3.1

What do the screens show for `COc1cc(C=O)ccc1OC(=O)Nc1ccccc1`?
Mtb bLac sens: -9.1; RecA intein inh: -1.1; GDH-TPI inh: 51.7*; UGM FP inh: -1.8; Rv3671c inh: -7.0; Mtb FBA inh: 0.8

Results for O=C(Nc1ccccc1C(=O)Nc1nccs1)c1ccccc1 ?
Mtb FBA inh: -3.0

Results for Cc1cnc(C(=O)OCC(=O)Nc2c(Cl)cc(Cl)cc2Cl)cn1 ?
Mtb bLac sens: -3.3; GDH-TPI inh: -7.3; UGM FP inh: -0.6; Rv3671c inh: 3.6; Mtb FBA inh: 1.3

What do the screens show for `CCc1cc2c(=O)c(-c3nc4ccccc4n3C)c(C)oc2c(CN2CCN(CCO)CC2)c1O`?
Mtb bLac sens: -4.6; RecA intein inh: -2.7; GDH-TPI inh: 35.1*; UGM FP inh: -0.2; Rv3671c inh: 3.0; Mtb FBA inh: 11.9

How did O=C(O)CC/C(=N\Nc1ccc(S(=O)(=O)N2CCOCC2)cc1[N+](=O)[O-])c1cccs1 do in these assays?
Mtb bLac sens: 2.1; RecA intein inh: 3.4; GDH-TPI inh: 67.1*; UGM FP inh: 1.0; Rv3671c inh: 4.1; Mtb FBA inh: -15.9

Results for Fc1ccc(Oc2nc(-c3ccccc3)nnc2C(F)(F)F)cc1 ?
Mtb bLac sens: 15.6; RecA intein inh: 62.0*; GDH-TPI inh: -2.6; UGM FP inh: -0.2; Rv3671c inh: -4.7; Mtb FBA inh: 13.4

Results for COC(=O)c1[nH]c2c(c1C(=O)OC)CCc1ccccc1-2 ?
Mtb bLac sens: -2.4; RecA intein inh: -3.8; GDH-TPI inh: 30.5; UGM FP inh: 2.2; Rv3671c inh: -2.9; Mtb FBA inh: 120.5*

How did O=C(CSc1ccccc1)NCC1(N2CCOCC2)CCCCC1 do in these assays?
Mtb bLac sens: -7.9; RecA intein inh: -2.0; GDH-TPI inh: 3.2; UGM FP inh: 4.7; Rv3671c inh: 5.7; Mtb FBA inh: -1.2

What do the screens show for `N#CCc1nn(Cc2ccc(F)cc2)c(=O)c2ccccc12`?
Mtb bLac sens: 4.6; RecA intein inh: 2.1; GDH-TPI inh: -1.3; UGM FP inh: 1.2; Rv3671c inh: -2.2; Mtb FBA inh: 4.3

What do the screens show for `O=C(CN1C(=O)S/C(=C\c2ccc(C(=O)O)cc2)C1=O)Nc1ccccc1`?
Mtb bLac sens: -7.1; RecA intein inh: -0.1; GDH-TPI inh: 35.0*; UGM FP inh: 5.7; Rv3671c inh: 6.4; Mtb FBA inh: -0.2

Results for CCC(C)[C@H]1CNCCN1CCc1cccc(F)c1 (stereo partly drawn) ?
Mtb bLac sens: -10.3; RecA intein inh: -1.2; GDH-TPI inh: 10.9; UGM FP inh: -0.5; Rv3671c inh: -3.9; Mtb FBA inh: 3.5

How did Cc1ccc(S(=O)(=O)NCCC(=O)Oc2ccc3ccc(=O)oc3c2)cc1 do in these assays?
Mtb bLac sens: 30.4; RecA intein inh: -62.5; GDH-TPI inh: 6.2; UGM FP inh: 4.5; Rv3671c inh: -5.4; Mtb FBA inh: active

What do the screens show for `O=C(NCCO)c1cccc(-c2cnc3cccnn23)c1`?
GDH-TPI inh: 13.7; Mtb FBA inh: 156.1*

How did COc1ccc(-c2cn3cc(C)ccc3n2)cc1OC do in these assays?
Mtb bLac sens: -3.9; RecA intein inh: 1.0; GDH-TPI inh: 15.9; UGM FP inh: -0.5; Rv3671c inh: -3.6; Mtb FBA inh: 160.8*

Results for Clc1cccc(Cl)c1/C=C/c1nc2ccccc2[nH]1 ?
Mtb bLac sens: 9.5; RecA intein inh: 15.8; GDH-TPI inh: 15.5; UGM FP inh: 3.1; Rv3671c inh: -3.0; Mtb FBA inh: 138.5*

Results for Cc1cc(-c2nc3ncccc3o2)ccc1NC(=O)CC(C)C ?
Mtb bLac sens: -4.4; RecA intein inh: -3.8; GDH-TPI inh: 13.9; UGM FP inh: -0.2; Rv3671c inh: -2.1; Mtb FBA inh: active

Results for Cc1cc2nn(-c3ccccc3)nc2cc1NC(=O)c1cccs1 ?
Mtb bLac sens: -3.4; RecA intein inh: 2.6; GDH-TPI inh: 28.2; UGM FP inh: 0.1; Rv3671c inh: -39.3; Mtb FBA inh: -2.7

Results for COc1ccc(Nc2nc3cc(C)ccc3cc2C#N)cc1 ?
Mtb bLac sens: 7.3; RecA intein inh: -4.5; GDH-TPI inh: -1.4; UGM FP inh: 2.1; Rv3671c inh: 3.6; Mtb FBA inh: -0.7

What do the screens show for `CCOCCCNC(=O)c1cc2c(=O)n3cccc(C)c3nc2s1`?
Mtb bLac sens: -5.9; RecA intein inh: -12.4; GDH-TPI inh: 15.2; UGM FP inh: 2.1; Rv3671c inh: -8.0; Mtb FBA inh: 23.8

What do the screens show for `COc1ccc(CNC(=O)c2c(C)cc(=O)oc2C)cc1`?
Mtb bLac sens: -3.6; RecA intein inh: -4.1; GDH-TPI inh: 8.8; UGM FP inh: -0.7; Rv3671c inh: 13.1; Mtb FBA inh: 0.1

Results for S=C(NCc1ccccc1)Nc1cccc2ccccc12 ?
Mtb bLac sens: -4.4; RecA intein inh: 2.2; GDH-TPI inh: 5.9; UGM FP inh: 1.6; Rv3671c inh: 1.2; Mtb FBA inh: 8.0

How did COC(=O)c1nc(-c2ccccc2)oc1N1CCOCC1 do in these assays?
Mtb bLac sens: -1.3; GDH-TPI inh: 0.9; UGM FP inh: 0.4; Rv3671c inh: -5.1; Mtb FBA inh: 146.0*

What do the screens show for `Cc1nc2ccccc2c2c1C(=O)N(c1cccc(C(=O)O)c1)C2=O`?
Mtb bLac sens: 5.7; RecA intein inh: 44.8*; GDH-TPI inh: -8.0; UGM FP inh: -0.5; Rv3671c inh: 1.3; Mtb FBA inh: 8.2

Results for CC(=O)c1ccc(OCCCC(=O)NCc2nnc3ccccn23)cc1 ?
GDH-TPI inh: 0.0; Mtb FBA inh: 1.4
